Results reported in the supplement of paper PMC9694430.

Legend:
Experiment in all cases: thermal shift delta Tm vs DMSO control; higher = stronger stabilization (binding)
Conditions in all cases: 12.5 µM; protein concentration 2 µM
LOC_OS01G01410-cb001 = tested on: LOC_OS01G01410-cb001
In short: (§1)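 Thermal shift values come from differential scanning fluorimetry on purified rice kinase domains made in E. coli, with melting temperatures obtained from Boltzmann fits. Samples of 19.5 μl held 2 μM kinase, 100 mM potassium phosphate pH 7.5, 150 mM NaCl, 10% glycerol, 5 × SYPRO Orange and compound in DMSO, and were heated from 25°C to 95°C at 0.05°C/s. Each shift is a triplicate mean relative to the DMSO-only protein sample.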

LOC_OS01G02750-cb003 = tested on: LOC_OS01G02750-cb003
In short: as §1

LOC_OS01G10900-cb004 = tested on: LOC_OS01G10900-cb004
In short: as §1

LOC_OS01G13800-cb001 = tested on: LOC_OS01G13800-cb001
In short: as §1

LOC_OS01G14860-cb001 = tested on: LOC_OS01G14860-cb001
In short: as §1

LOC_OS01G21960-cb002 = tested on: LOC_OS01G21960-cb002
In short: as §1

LOC_OS01G39600-cb002 = tested on: LOC_OS01G39600-cb002
In short: as §1

LOC_OS01G48390-cb002 = tested on: LOC_OS01G48390-cb002
In short: as §1

LOC_OS01G51400-cb002 = tested on: LOC_OS01G51400-cb002
In short: as §1

LOC_OS01G52050-cb004 = tested on: T1, LOC_OS01G52050-cb004
T1 sequence (whole entry): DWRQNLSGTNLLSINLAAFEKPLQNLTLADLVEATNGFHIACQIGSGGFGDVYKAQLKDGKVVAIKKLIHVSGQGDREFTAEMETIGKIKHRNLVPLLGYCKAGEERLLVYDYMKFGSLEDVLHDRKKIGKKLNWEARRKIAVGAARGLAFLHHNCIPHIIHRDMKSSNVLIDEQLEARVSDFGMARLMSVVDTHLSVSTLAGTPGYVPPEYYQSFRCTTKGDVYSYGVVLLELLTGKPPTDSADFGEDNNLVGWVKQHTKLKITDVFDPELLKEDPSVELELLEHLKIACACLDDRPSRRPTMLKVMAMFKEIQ
In short: as §1

LOC_OS01G57100-cb003 = tested on: LOC_OS01G57100-cb003
In short: as §1

LOC_OS01G60330-cb001 = tested on: LOC_OS01G60330-cb001
In short: as §1

LOC_OS01G60700-cb002 = tested on: LOC_OS01G60700-cb002
In short: as §1

LOC_OS01G63280-cb003 = tested on: LOC_OS01G63280-cb003
In short: as §1

LOC_OS01G67340-cb003 = tested on: LOC_OS01G67340-cb003
In short: as §1

LOC_OS01G70970-cb002 = tested on: LOC_OS01G70970-cb002
In short: as §1

LOC_OS02G07810-cb001 = tested on: LOC_OS02G07810-cb001
In short: as §1

LOC_OS02G08530-cb003 = tested on: LOC_OS02G08530-cb003
In short: as §1

LOC_OS02G14120-cb001 = tested on: LOC_OS02G14120-cb001
In short: as §1

LOC_OS02G17970-cb001 = tested on: LOC_OS02G17970-cb001
In short: as §1
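Further: purified Escherichia coli-expressed rice kinase domain construct.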

| Compound | thermal shift delta Tm (LOC_OS01G01410-cb001) [°C] | thermal shift delta Tm (LOC_OS01G02750-cb003) [°C] | thermal shift delta Tm (LOC_OS01G10900-cb004) [°C] | thermal shift delta Tm (LOC_OS01G13800-cb001) [°C] | thermal shift delta Tm (LOC_OS01G14860-cb001) [°C] | thermal shift delta Tm (LOC_OS01G21960-cb002) [°C] | thermal shift delta Tm (LOC_OS01G39600-cb002) [°C] | thermal shift delta Tm (LOC_OS01G48390-cb002) [°C] | thermal shift delta Tm (LOC_OS01G51400-cb002) [°C] | thermal shift delta Tm (LOC_OS01G52050-cb004) [°C] | thermal shift delta Tm (LOC_OS01G57100-cb003) [°C] | thermal shift delta Tm (LOC_OS01G60330-cb001) [°C] | thermal shift delta Tm (LOC_OS01G60700-cb002) [°C] | thermal shift delta Tm (LOC_OS01G63280-cb003) [°C] | thermal shift delta Tm (LOC_OS01G67340-cb003) [°C] | thermal shift delta Tm (LOC_OS01G70970-cb002) [°C] | thermal shift delta Tm (LOC_OS02G07810-cb001) [°C] | thermal shift delta Tm (LOC_OS02G08530-cb003) [°C] | thermal shift delta Tm (LOC_OS02G14120-cb001) [°C] | thermal shift delta Tm (LOC_OS02G17970-cb001) [°C] |
| --- | --- | --- | --- | --- | --- | --- | --- | --- | --- | --- | --- | --- | --- | --- | --- | --- | --- | --- | --- | --- |
| C[C@@H](N)c1ccc(C(=O)Nc2ccnc3[nH]ccc23)cc1 | 0.24 | 1.16 | 0.32 | 0.63 | 1.44 | 1.78 | 0.74 | 0.45 | 0.27 | 1.35 | 0.44 | 1.35 | 0.79 | 0.61 | 0.47 | 0.39 | 0.79 | 0.76 | 4 | 1.28 |
| Oc1c2ccccc2c2c3c(cccc13)N=N2 | 3.59 | 5.55 | 3.61 | 0.39 | 2.06 | 2.7 | 1.16 | 5.42 | 0.42 | 7.57 | 1.83 | 9.76 | 1.18 | 2.18 | 6.47 | 6.02 | 1.65 | 3.38 | 5.57 | 0.82 |
| COc1cc2ncnc(Nc3ccc(Oc4ccccc4)cc3C)c2cc1OC | 0.68 | 0.9 | 0.3 | -0.47 | 0.22 | 0.26 | 0.05 | 0.79 | 0.08 | 2.07 | 1.05 | 0.33 | 0.09 | 0.54 | 0.17 | 0.47 | -1.03 | 0.5 | 3.14 | 0.03 |
